# Screen size: about 5,500 compounds; about 2,000 (36%) were called active. Another 18% or so got no clear call; they are omitted. Some of the results follow. Values without a mark were called inactive. Rule as the data show it: active = normalized growth mostly below about 0.91 (no sharp cut-off); inconclusive = no clear call, values can overlap the other calls; inactive = mostly above about 0.92.
# Test: chemical genetic growth profiling, strain panel (AID 1159580);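 also: tested at 20 µM; growth read once vehicle control cultures reached saturation at 30 °C; 1 = growth at the plate median or of vehicle wells; lower values mean less growth of the strain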
# Settings: S. cerevisiae deletion strains, growth OD
smiles,measurement,setting,value
COc1cccc(-c2cc(=O)c3ccccc3o2)c1N,normalized growth,"locus YAL040C, strain CLN3, hits give low values",0.905
same,normalized growth,"locus YCL061C, strain MRC1 (second series), hits give low values",1
same,normalized growth,"locus YDR363W, strain ESC2, hits give low values",1.04
same,normalized growth,"locus YER002W, strain NOP16, hits give low values",1.02
same,normalized growth,"locus YJR075W, strain HOC1, hits give low values",0.992
same,normalized growth,"locus YMR263W, strain SAP30, hits give low values",0.997
same,normalized growth,"locus YMR307W, strain GAS1, hits give low values",0.992
same,normalized growth,"locus YNL175C, strain NOP13, hits give low values",0.922
same,normalized growth,"locus YNL197C, strain WHI3, hits give low values",0.937
same,normalized growth,"locus YNL224C, strain SQS1, hits give low values",0.907 (active)
same,normalized growth,"locus YNL322C, strain KRE1, hits give low values",1.01
same,normalized growth,"locus YOR083W, strain WHI5 (second series), hits give low values",0.807 (active)
same,normalized growth,"locus YPL055C, strain LGE1, hits give low values",1.01

# Source: PubChem BioAssay AID1159580 (chemical genetic matrix, 2015)
